# CYP2C9 act: increases human cytochrome P450 2C9 activity | activation factor at 5 µM | recombinant CYP2C9, luciferin-H conversion, luminescence; hits give high values; factor 1 = untreated enzyme, 0 = blocked | P11712 | AID 1024 | 96,000 compounds, 1.4% hits;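 active means activation factor of 2 or more for CYP2C9 at a 5 µM dose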;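 further: 0 = sulfaphenazole-blocked wells and 1 = vehicle-only wells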
# CYP2C19 inhib: inhibitors of human CYP2C19. inhibition, % at 5 µM. P33261. 96,000 compounds, 21% hits. CYP2C19 Supersomes, luciferin-H EGE luminescence, 30 min;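 active means CYP2C19 inhibition above a set limit at 5 µM in the primary screen, cut at about 50% in these data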;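 further: plate controls were negative control wells for no effect and 2.5 mM tranylcypromine positive control for full effect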
# Target sequence (P33261 whole entry, looked up): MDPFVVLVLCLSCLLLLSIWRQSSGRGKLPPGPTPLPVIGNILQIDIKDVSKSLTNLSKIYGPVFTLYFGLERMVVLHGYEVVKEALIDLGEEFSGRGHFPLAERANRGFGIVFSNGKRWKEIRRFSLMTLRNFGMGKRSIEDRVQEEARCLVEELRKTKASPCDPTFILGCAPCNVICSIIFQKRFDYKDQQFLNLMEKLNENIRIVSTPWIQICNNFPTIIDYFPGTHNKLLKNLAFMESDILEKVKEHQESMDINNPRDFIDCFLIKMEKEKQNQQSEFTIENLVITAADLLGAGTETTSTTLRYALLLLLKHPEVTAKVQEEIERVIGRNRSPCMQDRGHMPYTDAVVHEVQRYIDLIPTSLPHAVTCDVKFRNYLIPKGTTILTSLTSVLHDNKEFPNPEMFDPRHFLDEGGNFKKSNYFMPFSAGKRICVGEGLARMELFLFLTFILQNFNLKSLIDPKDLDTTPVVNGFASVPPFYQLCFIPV
# CYP2C19 act: activators of human cytochrome P450 2C19; recombinant CYP2C19, luciferin-H EGE luminescence; hits give high values; 0 = fully inhibited enzyme, 1 = untreated enzyme; activation factor at 5 µM; 96,000 tested, under 10 active; AID 1025;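 active means activation factor of at least 2 at 5 µM in the primary screen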;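 further: 0 = wells with 2.5 mM tranylcypromine and 1 = vehicle-only wells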
# PostGolgi ctrl: inhibits growth of the yeast control strain. 98,000 compounds, 5% hits. efflux-deficient yeast background strain, growth absorbance A615, 16 h. inhibition, % at 10 µM
# PostGolgi yeast: growth inhibition of a yeast mutant, post-Golgi transport screen | 98,000 compounds, 0.9% hits | post-Golgi transport phenotypic cell assay | inhibition, % at 10 µM | AID 739;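 further: yeast cells grown in 1536-well plates; yeast grown about 18 h at 30C before absorbance read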
# CYP2C9 inhib: inhibitors of human CYP2C9 | P11712 | CYP2C9 Supersomes, luciferin-H conversion, luminescence | inhibition, % at 5 µM | 96,000 compounds, 20% hits;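 active means blocking of liver enzyme CYP2C9 beyond about 50% at 5 µM, limit read from the data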
# * = called active by the depositor; . = no result given. Hits are enriched below; roughly 32% of the tested compounds scored in any of these assays. Unless noted, no stated cut-off is given here; in the data, active means inhibition above about 30%; inactive means the rest.
SMILES,CYP2C9 act,CYP2C19 inhib,CYP2C19 act,PostGolgi ctrl,PostGolgi yeast,CYP2C9 inhib
COc1cccc(NC(=O)Nc2ccc3nsnc3c2)c1,0.4,-1,1,4,14,64*
Cc1cccc(NC(=S)NC2CC3CCCC(C2)N3Cc2cccs2)c1 (configuration not stated),1.1,-8,1.1,8,2,-7
CCN(CCCn1c(=S)[nH]c2ncccc2c1=O)c1ccccc1,1.4,0,1,4,-7,-36
CCOC(=O)c1c(NC(=O)OC)sc(C(=O)N(CC)CC)c1C,0.3,56*,0.4,12,-1,67*
CCOC(=O)N1CCC(NC(=O)c2cccc3c2C(=O)N(c2ccc(OC)cc2)C3)CC1,0,97*,0,38*,-1,98*
CNC(=O)CN(c1ccc2c(c1)OCCO2)S(C)(=O)=O,1.3,-6,1.1,-3,-6,-33
OC1CCCN(c2c3c(nc4cc(-c5cccc(Cl)c5)nn24)CCC3)C1 (configuration not stated),.,.,.,96*,22,.
COCCn1c(SCC(=O)NC(=O)NC(C)C)nc2ccccc21,0.7,46,0.5,17,8,30
O=C(Nc1nnc(-c2ccncc2)s1)C1CCCO1 (configuration not stated),0.5,78*,0.2,-5,7,49
Cc1ccc(CCN2CC(C(=O)NCCCN3CCN(C)CC3)CC2=O)cc1 (configuration not stated),0.9,1,1,-3,0,7
Clc1ccc(CSc2nnc(CN3CCOCC3)n2-c2ccccc2)cc1Cl,0.4,84*,0.2,9,-1,62*
COc1ccc(N2CCN(C(=O)C34CCC(C)(C(=O)C3)C4(C)C)CC2)cc1 (configuration not stated),1.1,2,1,-3,-5,-7
CC(C(=O)NC(=O)NC1CCCCC1)N1CCN(c2ccccn2)CC1 (configuration not stated),0.4,25,0.7,5,5,57*
Cc1ccc(NC(=O)c2ccc(CNc3c(N4CCOCC4)c(=O)c3=O)cc2)cc1,0.8,6,0.9,18,1,18
Fc1ccc(CSc2nc3ccccc3[nH]2)c2ccccc12,0,99*,0,47*,2,98*
CC(=O)NC1Sc2ccccc2N=C1c1ccccc1 (configuration not stated),0.6,40,0.6,0,8,37
CC(C)NC(=O)Cn1c(SCC(=O)N2c3ccccc3CC2C)nc2ccccc21 (configuration not stated),0.1,61*,0.4,2,3,91*
COc1ccnc(N=CNOCc2ccc(C)cc2)c1C#N,0.8,14,0.9,5,1,17
COc1ccc(NC(=O)CSc2nnc(Cc3cccs3)n2-c2ccc(C)cc2)cc1,0.5,73*,0.3,15,6,51*
COc1nc2ccc(C)cc2cc1-c1noc(-c2ccccc2)n1,0.6,13,0.9,31*,8,36
O=C(NCc1ccccc1)c1noc2c1CCCC2,1.1,2,1,4,3,-5
Cc1ccc(-c2nnn(CC(=O)N(c3ccccc3F)C(CC(C)C)C(=O)NCC3CCCO3)n2)cc1 (configuration not stated),0.5,24,0.8,10,-29,45
Cc1noc(C)c1CSCC(=O)N1CCN(c2ccc(F)cc2)CC1,0.5,63*,0.4,11,-4,46
COC(=O)c1cc(OC)c(OC)c(OC)c1N,1.1,64*,0.4,-10,15,-14
CCSc1nnnn1-c1ccccc1,0.9,32,0.7,-7,-3,9
SMILES,CYP2C9 act,CYP2C19 inhib,CYP2C19 act,PostGolgi ctrl,PostGolgi yeast,CYP2C9 inhib
COCCNC(=O)CN1CCC(NC(=O)Nc2ccc(C(F)(F)F)cc2)CC1,0.9,22,0.8,4,-4,10
CCC(C)[C@H](NC(=O)OC(C)(C)C)C(=O)N/N=C/c1ccc2nccnc2c1 (some centres not stated),0.5,-3,1,1,-6,55*
C=CCOc1ccc2ccccc2c1CNCCCN1CCOCC1,1,24,0.8,-3,1,2
COC(=O)c1ccc(C(=O)OC)c(NS(=O)(=O)c2ccc(NC(C)=O)cc2)c1,0.1,62*,0.4,6,3,90*
CSc1nc(N(C)NC(=O)c2ccc(Cl)cc2)c2ccccc2n1,0.8,0,1,-1,4,17
CNC(=O)NC(=O)CSc1nnc(-c2ccco2)n1Cc1ccccc1,1.1,-11,1.1,15,-6,-6
CNC(=O)CSc1nnnn1CCCOC,1.3,-6,1.1,2,12,-26
C=CCn1c(NCc2cc(C)ccc2O)nc2ccccc21,0.4,85*,0.2,5,-2,64*
Cc1ccc(CNC(=O)c2ccc(CNc3c(N4CCCC4)c(=O)c3=O)cc2)cc1,0.5,80*,0.2,11,-10,51*
CCN1CCN(S(=O)(=O)c2ccc(Br)s2)CC1,1,17,0.8,12,5,-2
Cc1cc(C)nc(SCC(=O)Nc2ccc(S(=O)(=O)N3CCCCC3)cc2)n1,0.2,49,0.5,16,-11,75*
O=C(OCc1ccc2c(c1)OCO2)c1ccc(S(=O)(=O)N2CCCCC2)cc1,0.8,10,0.9,6,-4,20
Cc1ccc(S(=O)(=O)N2CCN(c3nc(C(C)C)c4c(c3C#N)CC(C)(C)OC4)CC2)cc1,0.1,68*,0.3,13,-1,95*
CCn1c(=O)n(CC(=O)N2CCN(c3ccccc3F)CC2)c(=O)c2ccccc21,0.8,13,0.9,3,2,25
CCCCCn1c(N2CCN(Cc3ccccc3)CC2)nc2c1c(=O)[nH]c(=O)n2C,0.6,61*,0.4,14,1,43
NC(=S)N/N=C/c1ccc(-c2cc(Cl)ccc2Cl)o1,1.2,4,1,93*,19,-18
O=C(c1cccc(C(=O)N2CCN(c3ccccc3F)CC2)c1)N1CCN(c2ccccc2F)CC1,0.3,82*,0.2,18,-2,67*
C=CCN1C(=O)/C(=C\c2cccs2)C(C(=O)OC)=C1C,0.6,41,0.6,-1,-1,39
Cc1cc(C)cc(N(CC(=O)N2CCC(C)CC2)S(=O)(=O)c2ccccc2)c1,0.5,13,0.9,13,6,50
COc1cccc(C2CC(c3ccc(Cl)cc3Cl)Nc3nc(N)nn32)c1 (configuration not stated),0.5,67*,0.3,26,7,54*
O=C(CCc1ccc(S(=O)(=O)NCc2ccccc2)cc1)N1CCN(Cc2ccc3c(c2)OCO3)CC1,0.4,47,0.5,1,-4,65*
CSc1nc(-c2ccccc2)nn1C(=O)c1ccc(Cl)cc1,0.7,15,0.8,12,-4,26
C/C(CC(=O)Nc1ccc(OCc2ccccc2)cc1)=N\NC(=O)C(=O)Nc1ccccc1C,0.8,-11,1.1,7,-12,20

# Source: PubChem BioAssay
